p53ts 32C kill – cytotoxicity in p53ts cells at permissive temperature; H1299-p53A138V at 32C, ATP luminescence viability, 24 h; Potency, µM (titrated, usually from 46.1 µM), without a hit: at the highest dose activity change, negative = cytotoxicity, most hits filed as cytotoxic; 130,000 tested, 0.93% active; AID 924;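 also: 0% = DMSO and -100% = full killing by reference compound; nearly all actives have a fitted effect of over 55% in size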
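ATP-content luminescence (ATPlite) read-out after 24 h compound exposure at 32C in H1299-p53A138V cells (600/well). Tested up to 46 uM. Normalized to DMSO (0%) and 100 uM tamoxifen (100% killing); Hill-fit AC50.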
Imprint erasure – genomic imprint erasure induction; mouse ES Peg3-LacZ reporter, beta-gal luminescence, 40 h; Potency, µM (doses to about 60.7 µM), inactives show at the highest dose activity change, positive = activation, usual class: activators; 110,000 tested, 0.02% active; AID 1948
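Gelatin-coated wells received 300 freshly trypsinized female ES cells with a Peg3LacZ-Neo reporter on the maternal allele, then incubated 40 hours at 37C. BetaGlo was added for 5 minutes at room temperature before a single luminescence read.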
p53ts 39C kill – p53ts cell cytotoxicity, nonpermissive temperature; H1299-p53A138V viability at 39C, ATP luminescence, 24 h; Potency, µM (doses to about 46.1 µM), for the others: top-dose activity change, negative = cell killing, most hits filed as cytotoxic; 130,000 tested, 1.5% active; AID 902; also: % is scaled to controls: 0 for no effect and ±100 for the full control effect; nearly all actives have a fitted effect of over 55% in size
IkB sig inh – inhibitors of IkB signaling in ABC-DLBCL cells; 110,000 tested, 0.04% active; ABC-DLBCL IkBa-CBG/CBR dual luciferase ratio, 4 h; response scale: scaled: untreated 0%, proteasome inhibitor 100%; Potency, µM (titrated, usually from 57.1 µM), for inactives: top-dose IkBa stabilization activation; AID 445; active = well fitted curve in the direction sought with a large enough effect in the signal ratio, not every such curve was filed as active; inconclusive = small, poorly fitted or top-dose-only effect, or a change in a side signal; the % refers to the signal ratio;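 also: the direction sought is a rising ratio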
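Curves were fitted separately to fusion (green), unfused (red) and ratio luminescence, then classed by r2, magnitude and activity. Cells: OCI-Ly3, 4 h compound plus doxycycline at 37C; 10 uM MG-132 defined full response.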
An asterisk follows results filed as active; ? = inconclusive; . = no result given; ! = repeats disagree; [ ] = remark or other dose. Only some compounds are listed: those with a hit (about 1.7% of all), similar ones and a draw of the others. Unless noted, calls follow the shape of the dose curve; as a rule, active = well fitted curve in the direction sought with a large enough effect; inconclusive = small, poorly fitted or top-dose-only effect, or another doubt; inactive = no such curve, though single readings can be large; an effect the other way counts as inactive or inconclusive. Potency is read from the fitted curve at half-maximal effect.

SMILES	p53ts 32C kill	Imprint erasure	p53ts 39C kill	IkB sig inh
C=C1CC[C@H]2C(C)(C)[C@H](O)CC[C@]2(C)[C@@H]1COc1ccc2ccc(=O)oc2c1	.	.	.	-2%[11.4 µM]
COc1ccc(CNCCC(c2ccccc2)c2ccc3c(c2)OCO3)cc1 (centres undefined)	?	-18%[10.9 µM]	16µM*	?
Cc1cc(N2CCN(C)CC2)nc2ccc(NC(=O)Nc3ccc(F)cc3)cc12	-13%	-10%[10.9 µM]	?	?
COc1cccc(NS(=O)(=O)c2ccc3c(c2)n(C)c(=O)c(=O)n3C)c1	-18%	-2%	-8%	5%
COc1ccccc1CN1C(=O)CN(C2CCCCCC2)C(=O)C1c1ccc(C)cc1 (centres undefined)	2%	-9%[10.9 µM]	-27%	?
Cc1ccc(CSc2nc3cccnc3n2Cc2ccc(C(=O)NC3CCCCC3)cc2)cc1	11µM*	.	.	.
Fc1ccc(-c2nnc(-c3ccc(Cl)cc3)o2)cc1	?	-18%	?	-2%
Cc1ccc(CNC(=O)c2sc3nc(-c4ccccc4)cn3c2C)cc1	-3%	-4%[10.9 µM]	-22%	1%
Clc1ccc(-c2nnc(-c3ccccc3)o2)c(Cl)c1	7.9µM*	-31%	10µM*	?
Nc1nc(Sc2ccc([N+](=O)[O-])c3nonc23)c2[nH]cnc2n1	?	-41%[10.9 µM]	?	4µM*
CCCCN1C(=O)c2[nH]nc(-c3ccccc3O)c2C1c1ccc(OCc2ccccc2)c(OC)c1 (centres undefined)	25%	-11%[10.9 µM]	-11%	?
Cc1ccc(Cc2cn3cc(-c4ccccc4)nc3s2)cc1	?	-22%[10.9 µM]	4µM*	?
CCc1cccc(CC)c1N(COC)C(=O)Cn1c(C)nc2ccccc21	17%	-12%[10.9 µM]	12%	?
Cc1ccc(-c2nc3ccccc3[nH]2)s1	13µM*	-91%	13µM*	?
CCOc1ccc(CNc2cc(C)nc3nc(-c4cccc(C)c4)nn23)cc1OC	-28%	-12%[10.9 µM]	7.9µM*	?
CCCCN1C(=O)c2[nH]nc(-c3ccccc3O)c2C1c1ccc(C(C)(C)C)cc1 (centres undefined)	?	25%[10.9 µM]	13µM*	?
CCOc1ccc(C(=O)NCC2CCCO2)cc1 (centres undefined)	-9%	-25%	3%	-1%
Cc1cn2c(=O)cc(COC(=O)c3cccc(NC(=O)c4ccc(C(C)(C)C)cc4)c3)nc2s1	2.5µM*	-15%[10.9 µM]	3.2µM*	?
Cc1nn(-c2nc3ccccc3s2)c(C)c1Oc1ccccc1O	13µM*	-19%	?	?
CC(C)c1ccc(C2=CC(c3cccc(Cl)c3)n3c(nc4ccccc43)N2)cc1 (centres undefined)	?	-11%[10.9 µM]	?	?
O=C(NCc1ccccc1)c1nc(S(=O)(=O)Cc2ccccc2)ncc1Cl	?	-16%[10.9 µM]	7.9µM*	?
C[C@@H]1C[C@@]2(C)Oc3ccccc3[C@H]3OC[C@]1(COC(=O)Nc1ccccc1)[C@@H](C)[C@@H]32	.	.	.	1%[11.4 µM]
CN(C)c1nc(N)c(C(=O)Nc2cccnc2)nc1Cl	13µM*	-41%	5µM*	.
O=C(O)c1ccc(F)c(S(=O)(=O)Nc2cccc(F)c2)c1	-2%	.	-2%	.
CC(C)c1ccc(S(=O)(=O)/N=C2/C=C(Sc3ncn[nH]3)C(=O)c3ccccc32)cc1	.	.	8.9µM*	.
SMILES	p53ts 32C kill	Imprint erasure	p53ts 39C kill	IkB sig inh
Cc1cc(C)c(Cn2c(C(O)c3ccccc3)nc3ccccc32)c(C)c1 (centres undefined)	-16%	25%[10.9 µM]	3.2µM*	?
Cc1ccn2cc(-c3ccc(C)c(NS(=O)(=O)c4ccc(Cl)cc4)c3)nc2c1	-5%	-6%[10.9 µM]	-14%	?
O=C1C(SCCO)=C(SCCO)C(=O)c2ccccc21	0.63µM*	-74%	0.79µM*	?
O=C(Oc1ccc(Cl)cc1)c1cc(-c2ccc3c(c2)OCCO3)on1	-15%	-13%[10.9 µM]	?	1%
CCOC(=O)c1ccc(-c2ccc(/C=C(\C#N)c3nc4ccc(C)cc4[nH]3)o2)cc1	?	-41%[10.9 µM]	3.2µM*	?
CC(C)(C)c1ccc(C(=O)Nc2onc3c2CCCC3)cc1	13µM*	-12%[10.9 µM]	13µM*	-2%
CC(=O)N1CCc2cc(Br)cc(S(=O)(=O)CCC(=O)Nc3ccc(C)cc3Cl)c21	6%	-5%[10.9 µM]	26%	?
Cc1cc(=O)n2[nH]c(NCc3ccc(F)cc3)nc2n1	-4%	-4%[10.9 µM]	-3%	1%
Cn1nc(C(=O)N2CCN(c3ccc(F)cc3)CC2)c2c1-c1ccccc1SC2	?	-10%[10.9 µM]	20µM*	0%
Cc1ccc2[nH]cc(C(c3ccccc3)c3ccc(C)s3)c2c1 (centres undefined)	?	-10%[10.9 µM]	13µM*	?
Nc1nc(N)c2nc(-c3ccccc3)c(N)nc2n1	13µM*!	-10%	-7%	?
COc1cc(-c2noc(CSc3nc(-c4ccccc4)cc(=O)[nH]3)n2)cc(OC)c1OC	8%	4%[10.9 µM]	-4%	?
COC(=O)c1ccc(C(NC(=O)OCc2ccccc2)/C(F)=C/[C@@H](C)C(=O)NCc2ccc(OC)c(OC)c2)cc1 (some centres undefined)	?	-15%	13µM*	.
COc1ccc(Nc2c3c(nc4ccc(NC(=O)/C=C/c5cc(OC)c(OC)c(OC)c5)cc24)CCCC3)cc1OC	13µM*	-36%[10.9 µM]	10µM*	?
COc1ccccc1Cn1cc(C(=O)c2ccc(Cl)cc2)c(=O)c2cc3c(cc21)OCCO3	-4%	3%[10.9 µM]	?	?
C[C@@]12C[C@H](O)[C@@H]3[C@H](CCC4=CC(=O)CC[C@]43C)[C@H]1CC[C@@H]2c1csc(-c2ccccc2)n1	5%[9.22 µM]	.	-8%[9.22 µM]	3%[11.4 µM]
CC(C)CCNC(=O)c1ccc2c(c1)nc1n2CCCCC1	16µM*	-32%[10.9 µM]	3.2µM*	?
Cc1ccc2cc3cc(C(=O)N4CC(C)CC(C)C4)oc3nc2c1 (centres undefined)	-2%	-19%	-18%	?
CCCCC(=O)Nc1cccc(-c2cn3ccsc3n2)c1	?	-22%	-26%	-2%
COc1cccc(NS(=O)(=O)c2ccc3[nH]c4c(c3c2)CCCCCC4)c1	14%	-11%[10.9 µM]	20µM*	?
COc1ccc(C(=O)Nc2nnc(-c3ccccc3)o2)cc1OC	-10%	-15%	-25%	?
COc1cccc(NS(=O)(=O)c2cn(C)c(=O)n(C)c2=O)c1	7.9µM*	-80%	13µM*	4%
C/C(=N\[N+](C)(C)C)c1ccc(C)c(C)c1	0%[9.22 µM]	-11%[10.9 µM]	6%[9.22 µM]	-1%[11.4 µM]
O=c1c(-c2ccc(O)cc2)coc2cc(O)cc(O)c12	10µM*!	-31%	?	?
C=CCSc1nc2ccccc2n1S(=O)(=O)c1ccc(C)cc1	5%	.	8%	.
COc1ccc(CNC(=O)c2ccc3nc(C(C)C)oc3c2)cc1OC	-10%	-13%[10.9 µM]	-15%	1%
c1ccc2c(c1)CCCC2NC1=NCCC1 (centres undefined)	-2%	6%	5%	0%
FC(F)(F)c1cc(-c2ccco2)nc(NCc2ccco2)n1	3%	-31%	-8%	26%

From PubChem BioAssay
